# Source: PubChem
# ATXN2 expr inh – ATXN2 expression inhibition; AID 1745845; actives 0.72% (n = 360,000); Potency, µM (series often up to 57 µM), for the others: at the highest dose activity change, negative = inhibition, most hits filed as inhibitors; HEK-293 ATXN2-luciferase reporter, luminescence, 24 h; also: % is scaled to controls: 0 for no effect and ±100 for the full control effect; nearly all actives have a fitted effect of over 55% in size
#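 ATXN2-luciferase reporter cells (luciferase flanked by upstream and downstream ATXN2 gene portions) were treated 24 h at 37 °C with compounds at up to 57 uM. SteadyGlo luminescence gave expression; GF-AFC fluorescence gave viability.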
# DT40 TDP1 CPT – DT40-hTDP1 cell growth loss with CPT; chicken DT40 Tdp1-/-;hTDP1 cells + 20 nM CPT, ATP luminescence, 48 h; Potency, µM (top dose mostly 46.2 µM), for the others: at the highest dose activity change, negative = growth inhibition, most hits filed as inhibitors; actives 12% (n = 420,000); AID 686979; also: % is scaled to controls: 0 for no effect and ±100 for the full control effect; nearly all actives have a fitted effect of over 55% in size
#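 Chicken DT40 Tdp1-/- cells stably complemented with human TDP1 were seeded at 400 cells/well in medium containing 20 nM camptothecin, exposed to pin-transferred compounds, and grown at 37 °C for at least 48 hr. Viability was read as ATP luminescence.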
# HepG2 viability – kills HepG2 cells in TGF-b inhibitor counter-screen | Potency, µM (series often up to 46.1 µM), inactives show at the top dose activity change, negative = cytotoxicity, actives largely listed as cytotoxic | AID 588856 | HepG2 CAGA-GFP viability, ATP luminescence, 18 h | actives 0.76% (n = 410,000)
#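 CellTiter-Glo luminescence gave cytotoxicity after 18 hours at 37 degrees C. The cells were HepG2 CAGA-GFP in 1% FBS DMEM, stimulated with 500 pg/mL TGF-beta after compound addition. %Activity was normalised to no-cell wells (complete cell-killing) and DMSO (no toxicity), and curves were fitted and classified.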
# TGFb inhibitor – blocks TGF-b signaling; HepG2 CAGA-GFP TGF-b/SMAD3 reporter, GFP fluorescence, 18 h; TGF-beta stimulated, 500 pg/mL final; Potency, µM (top dose mostly 46.1 µM), inactives show at the top dose activity, negative = inhibition, most hits filed as inhibitors; actives 1.2% (n = 410,000); AID 588855; also: % is scaled to controls: 0 for no effect and ±100 for the full control effect; nearly all actives have a fitted effect of over 65% in size
#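 Inhibition of TGF-beta-driven CAGA-GFP reporter expression in HEPG2 cells is measured by cellular GFP fluorescence after 18 h stimulation with 500 pg/mL recombinant TGF-beta in 1% FBS medium at 37 degrees C.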
# S2 tox – reduces viability in counter-screen for ATXN expression inhibitors. S2 cells (HEK-293 line with an ATXN2-luciferase reporter) viability, CellTiter-Fluor protease fluorescence, 24 h. Potency, µM (titrated, usually from 56.7 µM), most hits filed as cytotoxic. actives 0.49% (n = 400,000); also: nearly all actives have a fitted effect of over 40% in size
# TDP1 cell noCPT – qHTS for Inhibitors of human tyrosyl-DNA phosphodiesterase 1 (TDP1): qHTS in cells in absence of CPT; DT40 Tdp1-/- hTDP1 cells, no CPT, ATP luminescence, 48 h; Potency, µM (top dose mostly 46.2 µM), inactives show top-dose activity change, negative = growth inhibition, actives largely listed as inhibitors; actives 15% (n = 420,000); also: % is scaled to controls: 0 for no effect and ±100 for the full control effect; nearly all actives have a fitted effect of over 55% in size
#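 Stably hTDP1-transfected Tdp1-null chicken DT40 cells were treated with library compounds minus camptothecin and grown for at least 48 hr at 37 °C, after which cellular ATP was quantified by luminescence.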
# * marks the source's active call; other numbers are inactive results; i = inactive; ? = inconclusive; nt = no result given; ! = not active in a repeat; [ ] = remark or other dose. Hits are enriched below; roughly 17% of the tested compounds scored in any of these assays. Calls follow the shape of the dose curve; as a rule, active = well fitted curve in the direction sought with a large enough effect; inconclusive = small, poorly fitted or top-dose-only effect, or another doubt; inactive = no such curve, though single readings can be large; an effect the other way counts as inactive or inconclusive. Potency is read from the fitted curve at half-maximal effect.
SMILES,ATXN2 expr inh,DT40 TDP1 CPT,HepG2 viability,TGFb inhibitor,S2 tox,TDP1 cell noCPT
O=C(N/N=C/c1c(O)n(CCC2=CCCCC2)c(=O)[nH]c1=O)c1ccccc1,-39%,?,-8%,-2%,i,21µM*
Cc1nc2c(=O)n(C)c(=O)nc-2n(C)n1,3.5µM*,0.41µM*,0.63µM*,0.63µM*,7.1µM*,0.52µM*
Nc1nonc1-n1nnc(C(=O)N/N=C/c2ccc3c(c2)OCO3)c1CSc1ccccc1,-17%,2%,10%,29%,i,10%
C=C(c1ccccc1)P(=O)(O)O,0%,-11%,10%,-1%,i,-10%
ClCCN(CCCl)c1ccc(C=Nc2ccncc2)cc1,nt,?,-7%,11%,nt,11µM*
BrCC(Br)(Br)Br,2%,9.2µM*,1%,8%,i,?
O=C(C1CC(c2ccc(F)cc2)=NO1)N1CCC2(CC1)OCCO2 (configuration not stated),14%,0%,1%,18%,i,-2%
Cc1nc(-c2cccc(NC(=O)c3ccc(Cl)c(S(=O)(=O)N4CCCC4)c3)c2)cs1,nt,?,-9%,?,?,8.2µM*
Fc1cccc(CCNCc2ccccn2)c1,4%,-13%,-8%,-15%,i,-11%
O=C(O)c1cccs1,nt,-5%,16%,5%,nt,-6%
CC(C)OCCCNC(=O)c1c(N)n(Cc2cccs2)c2nc3ccccc3nc12,?,?,22µM*,18µM*,i,18µM*
O=C(NCc1ccc(Cl)cc1)C1CCCN(C(=O)c2cnn(-c3ccc(F)cc3)c2-n2cccc2)C1 (configuration not stated),nt,8.2µM*,-28%,0%,nt,5.8µM*
O=c1c2ccccc2[nH]c(=S)n1-c1ccc2c(c1)OCCO2,nt,-15%,-28%,?,i,-10%
Cc1nn(Cc2ccccc2)c(C)c1C(=O)OCC(=O)Nc1ccccc1SCC#N,2%,3%,-15%,68%,i,-23%
C=C(C)[C@@H]1[C@H]2OC(=O)[C@H]1[C@]1(O)C[C@H]3O[C@]34C(=O)O[C@H]2[C@]14C,3%,-10%,-13%,0%,i,5%
CC(C)[C@H](N)C(=O)OCCOCn1cnc2c(=O)[nH]c(N)nc21,1%,1.8µM*,-16%,-17%,i,2.9µM*
COc1cccc(NC(=O)C2CCN(c3nnc(C)c4c(C)n(-c5ccccc5)nc34)CC2)c1,?,?,-38%,?,?,23µM*
NCCc1cccc(O)c1,nt,-8%,nt,nt,nt,-12%
COC(=O)C1=C(c2c(C)noc2C)C[C@@H]2CC[C@H]1N2C(=O)N1CCCC1,3%,-2%,5%,2%,i,3%
C/C=C1/CN2CC[C@]34C(=C(C=O)[C@@H]1C[C@H]23)Nc1c(O)cccc14,nt,-8%[9.04 µM],nt,nt,nt,-14%[9.04 µM]
COC(=O)C1=C(c2ccc(F)cc2OCc2ccccc2)C[C@@H]2CC[C@H]1N2C(=O)NCc1ccccc1Br,1%,?,-7%,-1%,i,16µM*
COCCCn1c(-c2ccc(OC)cc2)cc(C(=O)NC2CCCCCCC2)c1C,-15%,21µM*,-19%,?,i,15µM*
COC1C(O)C(C)OC(OC2C(Oc3cccc4c(O)c5c(=O)oc6ccc(C)c7c(=O)oc(c34)c5c67)OC(C)C(O)C2O)C1O (configuration not stated),10µM*,0.82µM*,6%,3%,i,0.82µM*
O=S1(=O)N(Cc2ccc(F)cc2)CCCN1Cc1ccccc1Cl,1%,-9%,-3%,0%,i,-11%
CCCCCNC(=O)C(c1ccncc1)n1c(=O)c(-c2cc3ccccc3[nH]2)nc2ccccc21 (configuration not stated),nt,16µM*,nt,nt,nt,?
SMILES,ATXN2 expr inh,DT40 TDP1 CPT,HepG2 viability,TGFb inhibitor,S2 tox,TDP1 cell noCPT
CCCCN1C(=O)NC(=O)C2(Cc3c(nc4ccccn4c3=O)N3CCc4ccccc4C32)C1=O (configuration not stated),17%,-19%,-33%,4%,i,-15%
CC1([N+](=O)[O-])COP(=O)(NC2CC2)OC1 (configuration not stated),-18%,4%,11%,7%,i,-12%
Clc1ccc(COC(Cn2ccnc2)c2ccc(Cl)cc2Cl)cc1 (configuration not stated),35µM*!,23µM*,-95%,?,?,21µM*
CCC(=Nc1ccc(OC)cc1OC)c1c(O)n(C2CCCCC2)c(=O)[nH]c1=O,?,?,-9%,?,i,?
CC1(C)C(C=C(Cl)Cl)C1C(=O)OC(C#N)c1cccc(Oc2ccccc2)c1 (configuration not stated),-4%,?,nt,nt,i,?
Cc1ccc2c(c1)CC1(CN2C)C(=O)NC(=O)N(C(C)C)C1=O (configuration not stated),4%,18µM*,14%,-1%,i,?
COC(=O)C1=C(c2ccc3ccccc3c2)C[C@@H]2CC[C@H]1N2C(=O)N1CCCC1,?,2.9µM*,-36%,?,i,3.3µM*
O=C(Nc1ccc(Br)cc1)c1nn(C23CC4CC(CC(C4)C2)C3)cc1Br,-1%,?,-4%,?,i,15µM*
O=C(O)CC1OCC=C2CN3CCC45C6=CC(=O)C(=O)C([N+](=O)[O-])=C6NC4C1C2CC35 (configuration not stated),-14%,14µM*,-51%,?,i,11µM*
Cc1ccc(NC(=O)C2CCCN(C(=O)c3cnn(-c4ccccc4)c3-n3cccc3)C2)cc1 (configuration not stated),-10%,15µM*,-9%,?,i,18µM*
O=C1CC(c2c(F)cccc2Cl)c2c(c3ccccc3oc2=O)O1 (configuration not stated),-9%,1%,12%,-14%,i,2%
Oc1ccc2c3c1O[C@H]1c4oc5ccccc5c4C[C@]4(O)[C@H](C2)N(CC2CC2)CC[C@@]314,nt,9%,nt,nt,nt,-3%
CCOc1cc2c(cc1OCC)-n1cccc1C(c1ccc(OC)c(OC)c1)NC2 (configuration not stated),?,?,-46%,?,?,?
COc1c(C)cc(C(=O)C2CCCN(Cc3cnc(C)s3)C2)cc1C (configuration not stated),-32%,?,-23%,-7%,i,26µM*
